Compound activity deposited in PubChem BioAssay by National Center for Advancing Translational Sciences (NCATS).
Hits are enriched below; roughly 9.2% of the tested compounds scored in any of these assays.
ELG1 repair inh: blocks ELG1-dependent DNA repair in HEK293T cells; HEK293T ELG1-luciferase reporter, luminescence, 16 h; DNA damage induced by 5-fluorouridine; Potency, µM (doses to about 46.1 µM), inactives show at the top dose activity change, negative = inhibition, most hits filed as inhibitors; 330,000 tested, 2.3% active; further: on the % scale 0 is the no-effect control and ±100 the full control effect; nearly all actives have a fitted effect of over 55% in size
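Reporter activity after DNA damage by 5-fluorouridine is monitored. Compound-treated cells incubate 16 hr at 37 °C, then ONE-Glo is added for 30 min before luminescence reading.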
NPC1 prom act: activates the NPC1 promoter; 320,000 tested, 2.4% active; AID 485313; Huh7 NPC1 promoter luciferase reporter, 24 h; Potency, µM (doses to about 9.22 µM), without a hit: top-dose activation, usual class: activators; further: % of control where 0% means no effect; nearly all actives have a fitted effect of over 60% in size
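Stably transfected Huh7 (NPC1 promoter→luciferase), 1500 cells/well in Opti-MEM + 10% FBS, 2 h settle, then compound 24 h at 37 °C. Luminescence after 10 min with Amplite reagent.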
SMN2 splice up: enhancers of SMN2 splice variant expression | 210,000 tested, 2.8% active | AID 1458 | HEK293 SMN2-luciferase splicing reporter, luminescence, 30-36 h | Potency, µM (top dose mostly 46.1 µM), inactives show top-dose activity change, positive = activation, actives largely listed as activators; further: % of control where 0% means no effect; nearly all actives have a fitted effect of over 55% in size
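HEK293 cells carry an SMN2 minigene-luciferase reporter in which exon 7 inclusion puts luciferase in frame. Cells were seeded at 2000 cells/well, attached for 10-12 hours, then exposed to compounds for 30-36 hours at 37C before ONE-Glo luminescence.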
ELG1 genotoxic: inducers of genotoxicity in HEK293T ELG1-luciferase cells | HEK293T ELG1-luciferase reporter, luminescence, 16 h | Potency, µM (top dose mostly 46 µM), inactives show at the top dose activity change, positive = activation, usual class: activators | 330,000 tested, 1.3% active | AID 504466; further: % of control where 0% means no effect; nearly all actives have a fitted effect of over 60% in size
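After overnight (16 hr) compound treatment at 37 °C, ELG1-luciferase HEK293T cells were lysed with ONE-Glo; luminescence quantified 30 min later at room temperature.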
FLuc modulator: inhibits or activates purified firefly luciferase, miR-21 counter-screen | Potency, µM (top dose mostly 57.5 µM), without a hit: at the highest dose activity change, negative = inhibition, usual class: inhibitors | 360,000 tested, 6.9% active | P08659 | purified FLuc, Km substrates, luminescence inhibition;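 further: plate controls were vehicle for no effect and reference inhibitor for full effect; nearly all actives have a fitted effect of over 55% in size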
Target sequence (P08659 whole entry, looked up): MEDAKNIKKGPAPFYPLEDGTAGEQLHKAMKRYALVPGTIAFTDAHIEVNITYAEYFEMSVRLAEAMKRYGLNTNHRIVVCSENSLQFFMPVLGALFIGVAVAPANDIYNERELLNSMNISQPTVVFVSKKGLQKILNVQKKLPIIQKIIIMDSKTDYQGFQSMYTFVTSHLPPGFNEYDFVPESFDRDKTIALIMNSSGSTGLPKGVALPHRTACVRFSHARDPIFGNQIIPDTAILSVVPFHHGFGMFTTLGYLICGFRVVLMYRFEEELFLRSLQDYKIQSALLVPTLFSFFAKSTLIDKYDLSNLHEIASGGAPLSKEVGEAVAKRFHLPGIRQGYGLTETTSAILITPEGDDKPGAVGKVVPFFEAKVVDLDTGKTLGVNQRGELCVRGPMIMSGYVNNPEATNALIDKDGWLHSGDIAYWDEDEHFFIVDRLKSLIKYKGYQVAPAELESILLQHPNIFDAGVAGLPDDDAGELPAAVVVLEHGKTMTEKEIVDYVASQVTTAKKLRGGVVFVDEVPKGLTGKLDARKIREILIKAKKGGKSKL
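Purified P. pyralis luciferase, 10 nM final, with Km-level 10 uM D-luciferin and 10 uM ATP in 50 mM Tris acetate pH 7.5, 10 mM Mg acetate, 0.01% Tween-20, 0.05% BSA; 6-point qHTS titration about 60 µM downward; luminescence read.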
Rab9 promoter act: activates the Rab9 promoter; AID 485297; Huh7 Rab9 promoter-luciferase reporter, luminescence, 24 h; Potency, µM (titrated, usually from 9.22 µM), inactives show at the highest dose activation, negative = inhibition, most hits filed as activators; 320,000 tested, 2.8% active; further: % of control where 0% means no effect; nearly all actives have a fitted effect of over 60% in size
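Luminescence from Amplite-detected luciferase (10 minutes, ambient) reports Rab9 promoter activation. Before that, stable Rab9-luciferase Huh7 cells (1500/well, reduced-serum OP-MEM I plus 10% FBS) were exposed to compound for 24 hours at 37C.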
Numbers without * were called inactive; ? = inconclusive; · = not tested or not shown; [ ] = another dose, or the depositor's remark. The call rests on the fitted dose curve; in most records, active means well fitted curve in the direction sought with a large enough effect; inconclusive means small, poorly fitted or top-dose-only effect, or another doubt; inactive means no such curve, though single readings can be large; an effect the other way counts as inactive or inconclusive. Potency means the concentration at half of the fitted maximal effect.

SMILES	ELG1 repair inh	NPC1 prom act	SMN2 splice up	ELG1 genotoxic	FLuc modulator	Rab9 promoter act
Cc1cc(C)c(C#N)c(Sc2ccccc2N)n1	?	3%	-2%	?	15µM*	2%
CC(=O)Nc1ccc2c(c1)nc(C)n2Cc1ccccc1	-19%	-1%	·	2%	-2%	-1%
CN1Cc2sc(NC(=S)NC(=O)c3ccccc3)c(C#N)c2CC1(C)C	?	8%	·	?	13µM*	9%
COc1ccccc1CNC(=O)Cn1cccc1C(=O)c1ccccc1	?	19%	·	10%	-17%	16%
CCCCOC(=O)c1sc2nc(C)cc(C)c2c1N	?	3.5µM*	·	?	11µM*	2.8µM*
COc1ccc2nc3ccccc3nc2c1	?	4µM*	11µM*	11%	17µM*	2.8µM*
C=CCn1c(SCC(=O)Nc2sccc2C(N)=O)nc2sc(CC)cc2c1=O	?	-6%	·	-6%	?	-15%
CN(C)C(=O)c1ccc(NC(=O)CSc2nnc(-c3ccc4c(c3)OCO4)o2)cc1	17%	7%	·	7%	1%	0%
CCOC(=O)C1C(C(=O)OC)=C(C2=CCCCC2)c2ccccc2N1S(=O)(=O)C(F)(F)F (stereo not drawn)	18µM*	·	·	-7%	·	·
CC(NC(=O)/C(C#N)=C/c1cccs1)c1ccccc1 (stereo not drawn)	2%	-2%	-1%	-2%	-6%	-3%
CCOC(=O)NC[C@H](Cc1ccc(OCCc2nc(-c3ccccc3)oc2C)cc1)N/C(C)=C\C(=O)c1ccc(C(F)(F)F)cc1	·	·	-28%	·	·	·
CC(C)c1ccc(NC(=O)c2ccc(NS(C)(=O)=O)cc2)cc1	-12%	1%	-6%	0%	6.7µM*	2%
Nc1cccc(C(=O)OCC(=O)c2ccccc2)c1	?	3.2µM*	10µM*	?	1.3µM*	3.5µM*
CC(C)(C)c1ccc(-c2nnc(N)o2)cc1	?	2.8µM*	·	?	6µM*	2.8µM*
COc1ccc2cc(CNc3ccc(C)cc3)c(=O)n(CC(=O)Nc3cccc(C(F)(F)F)c3)c2c1	·	·	·	·	-1%	·
Clc1cccc(-c2cc3nc4c(c(NCc5ccco5)n3n2)CCCC4)c1	?	3.5µM*	?	16%	5.4µM*	2µM*
O=C(Nc1sc2c(c1C(=O)N1CCOCC1)CCCCC2)c1cccnc1	-3%	-2%	-9%	3%	4%	-5%
COC(=O)/C=C/COc1ccccc1[N+](=O)[O-]	?	24%	9%	15%	21µM*	?
O=C(c1ccc(N2CCN(C(=O)c3ccc(F)cc3F)CC2)cc1)c1cccc(F)c1	15µM*	-5%	·	-7%	-1%	-2%
C=CCN1C(=O)C2C(C(=O)NC3CCCC3)C3(C)C=CC2(O3)C1C(=O)NC1CCCC1 (stereo not drawn)	17%	-1%	·	-1%	2%	-4%
COc1ccc(OCC(=O)Nc2ccc3c(c2)CCC3)cc1	19%	-6%	·	-1%	·	16%
COc1ccc(C(=O)OCC(=O)c2ccc[nH]2)cc1	?	?	·	?	27µM*	?
Cc1cccc(N2CCN(C(=O)c3ccc(N4CCCC4=O)cc3)CC2)c1C	18µM*	0%	-34%	-11%	0%	0%
Cc1ccc2oc(-c3cccc(NC(=O)c4sc5c([N+](=O)[O-])cccc5c4Cl)c3)nc2c1	·	·	7%	·	-8%	·
Cc1ccn2c(Nc3ccc4c(c3)OCO4)c(-c3ccc(Cl)cc3)nc2c1	·	·	-5%	·	-2%	·
SMILES	ELG1 repair inh	NPC1 prom act	SMN2 splice up	ELG1 genotoxic	FLuc modulator	Rab9 promoter act
CCOc1ccc(NC(=O)NC(C)c2c(-n3cccc3)sc3c2CCN(CC)C3)cc1 (stereo not drawn)	·	·	·	·	-1%	·
Cc1cc(/C=C2\NC(=S)N(C)C2=O)ccc1N1CCCC1	2%	?	·	?	7.6µM*	3.5µM*
Nc1ccc2nc(-c3ccccn3)[nH]c2c1	?	?	16µM*	11%	13µM*	?
COc1ccccc1/C=C/C=N/n1c(-c2ccccc2)n[nH]c1=S	?	2%	·	-5%	15µM*	13%
COc1ccc2nc(N/C(N)=N/C(=S)Nc3ccc(C)c(C)c3)nc(C)c2c1	-26%	-27%	-35%	-7%	-18%	-27%
O=C(N/N=C\c1ccncc1)c1ccc(Cl)s1	20%	14%	·	15%	17µM*	4%
Oc1c(CN2CCc3ccccc3C2)cc(Cl)c2cccnc12	?	-31%	-80%	-9%	1%	-32%
Brc1cccc(-c2n[nH]c(-c3ccccc3)n2)c1	?	6.3µM*	10µM*	2.3µM*	3µM*	3.5µM*
O=C(COc1cccc2ccccc12)Nc1nc2ccccc2[nH]1	-10%	-4%	11%	1%	?	-7%
COc1ccc(NC(=O)c2oc3ccccc3c2NC(=O)c2cc(C)cc(C)c2)c(OC)c1	·	·	4%	·	2%	·
COc1ccc(-c2c[n+]3c(n2-c2ccccc2)CCCCC3)cc1	?	-19%	-58%	-7%	2%	-19%
N=c1c2c(n(Cc3ccc(Cl)cc3)c3c1CCC3)CCC2	2.9µM*	-23%	-43%	-13%	-1%	-26%
COc1ccc(C(=O)Nc2ccccc2N2CCN(C(=O)c3ccccc3)CC2)cc1Br	21µM*	-3%	·	-21%	-4%	7%
COc1ccc(-n2nc(C(=O)NCC(=O)N3CC(C)CC(C)C3)c3ccccc3c2=O)cc1OC (stereo not drawn)	?	0%	·	-15%	?	0%
CCOc1ccc(/C=N/NC(=O)Cc2cccs2)cc1	?	?	·	?	17µM*	?
COc1cccc(-c2nc(N3CCCC3)c3ccccc3n2)c1O	?	1%	·	-5%	15µM*	-3%
Oc1c(Cl)cc(CN2CCOCC2)c2cccnc12	?	-33%	·	-6%	·	-36%
Cn1c(-c2ccc(F)cc2)cnc1SCC(=O)Nc1ccccc1N1CCOCC1	?	1.6µM*	13µM*	1.8µM*	0.95µM*	1.3µM*
Cc1ccc(OCC(=O)NNc2c3ccccc3nc3ccccc23)cc1	?	-19%	-61%	-16%	-11%	-18%
COc1cccc(CNC(=O)CCc2c(C)nn(-c3ccc(N4CCCC4)nn3)c2C)c1	·	·	·	·	4%	·
Cc1ccc(C2C=NN(c3ccccc3)C2=O)cc1 (stereo not drawn)	?	16%	·	?	12µM*	?
CC(C)CNC1=C(C(=S)Nc2ccccc2)C(=O)CC(C)(C)C1	-1%	-1%	-9%	1%	-2%	5%
